From PubChem BioAssay (NCATS)
Results filed as inconclusive are left out. Calls of active or inactive are those of the source. Unless noted, the call rests on the fitted dose curve; in most records, active means well fitted curve in the direction sought with a large enough effect; inconclusive means small, poorly fitted or top-dose-only effect, or another doubt; inactive means no such curve, though single readings can be large; an effect the other way counts as inactive or inconclusive.

Columns and labels:
[1] = AP1 Signaling Pathway (AID 357; active means well fitted curve in either direction with a large enough effect, not every such curve was filed as active;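 further: ME-180 reporter cells stimulated with EGF at its EC50 level; on the % scale 0 is the no-effect control and ±100 the full control effect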); details: ME-180 (cervical carcinoma) AP-1-bla reporter, EGF-induced, beta-lactamase ratio, 5 h; at 17.2 µM (top of the series) unless noted
Method in brief: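 Titration-series screen for positive or negative modulators of EC50 EGF-induced signaling in ME-180 cells carrying an AP-1-driven beta-lactamase reporter. After 5 hours at 37 degrees Celsius, CCF4 460nm/530nm emission ratio gave %Activity; AC50 values derived.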

[2] = Stat Signaling Pathway (AID 446; active means well fitted curve in either direction with a large enough effect, not every such curve was filed as active;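 further: ME-180 cervical cancer cells given 40 pM IL-6 alongside compound; SIE-controlled beta-lactamase reporter measured as 460/530 nm FRET emission ratio; on the % scale 0 is the no-effect control and ±100 the full control effect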)
Method in brief: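 Normalization used AC90 stimulation (300 pM IL-6) and AC90 inhibition (125 nM pan-JAK inhibitor at 40 pM IL-6). The underlying signal is SIE-driven beta-lactamase in ME-180 cells after 5 h IL-6 exposure with compound.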

[3] = target: Glucocorticoid receptor (Homo sapiens) (UniProt P04150); experiment: GR-GFP Redistribution (AID 450;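 active means compounds whose dose series gives a full or clear partial fitted curve of increased nuclear translocation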; further: potency means the concentration at half of the fitted maximal effect); details: U2OS GR-GFP nuclear translocation, laser cytometry, 2 h
Chain of Glucocorticoid receptor (Homo sapiens) (P04150 whole entry, looked up, the tested form may be a part): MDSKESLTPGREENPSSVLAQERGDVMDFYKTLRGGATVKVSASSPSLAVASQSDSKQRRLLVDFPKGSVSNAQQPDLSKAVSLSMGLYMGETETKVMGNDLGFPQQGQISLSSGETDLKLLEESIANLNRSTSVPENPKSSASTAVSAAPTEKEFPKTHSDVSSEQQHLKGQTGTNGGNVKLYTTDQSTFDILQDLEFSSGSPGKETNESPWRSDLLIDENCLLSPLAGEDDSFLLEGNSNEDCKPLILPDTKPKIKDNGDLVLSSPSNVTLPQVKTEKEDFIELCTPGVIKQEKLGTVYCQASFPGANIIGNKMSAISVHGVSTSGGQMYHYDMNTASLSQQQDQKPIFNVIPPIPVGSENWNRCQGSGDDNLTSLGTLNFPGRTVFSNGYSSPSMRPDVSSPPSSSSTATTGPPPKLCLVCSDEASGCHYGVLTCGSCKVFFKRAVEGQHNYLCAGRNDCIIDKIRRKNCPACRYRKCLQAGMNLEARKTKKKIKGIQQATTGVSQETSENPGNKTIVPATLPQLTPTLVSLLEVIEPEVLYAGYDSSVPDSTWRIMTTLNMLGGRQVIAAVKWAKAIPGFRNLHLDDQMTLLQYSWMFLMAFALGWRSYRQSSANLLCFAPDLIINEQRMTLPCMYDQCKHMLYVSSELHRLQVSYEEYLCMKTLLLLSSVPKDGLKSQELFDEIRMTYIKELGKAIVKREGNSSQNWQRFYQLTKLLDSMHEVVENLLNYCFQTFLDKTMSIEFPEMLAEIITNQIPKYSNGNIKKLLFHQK

[4] = target: Cytochrome P450 1A2 (Homo sapiens) (UniProt P05177); experiment: p450-cyp1a2 (AID 410; calls by dose curve; further: potency means the concentration at half of the fitted maximal effect;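 on activity change, negative = inhibition: -100% = full effect of reference inhibitor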)
Chain of Cytochrome P450 1A2 (Homo sapiens) (P05177 whole entry, looked up): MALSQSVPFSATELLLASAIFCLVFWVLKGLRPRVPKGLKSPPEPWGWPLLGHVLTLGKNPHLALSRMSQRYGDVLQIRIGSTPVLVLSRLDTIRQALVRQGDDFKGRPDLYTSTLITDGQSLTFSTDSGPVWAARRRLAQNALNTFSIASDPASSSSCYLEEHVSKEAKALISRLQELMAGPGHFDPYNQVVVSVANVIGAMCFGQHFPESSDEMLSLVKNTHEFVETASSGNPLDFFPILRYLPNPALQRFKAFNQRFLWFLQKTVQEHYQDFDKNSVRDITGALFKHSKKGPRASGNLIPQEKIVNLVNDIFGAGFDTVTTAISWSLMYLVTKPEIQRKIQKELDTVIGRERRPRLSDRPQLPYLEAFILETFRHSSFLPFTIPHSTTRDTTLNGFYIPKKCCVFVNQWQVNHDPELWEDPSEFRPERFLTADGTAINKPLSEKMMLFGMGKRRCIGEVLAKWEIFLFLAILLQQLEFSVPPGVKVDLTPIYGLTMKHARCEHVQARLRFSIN
Method in brief: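 Read-out is luminescence from luciferin produced by CYP1A2 demethylation of Luciferin-ME (100uM, at Km). Detection reagent stopped the 60 min NADPH-dependent reaction; signals were normalized to 57 uM furafylline.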

[5] = target: Glucocorticoid receptor (Homo sapiens) (UniProt P04150); experiment: GR-EFC Redistribution (AID 451; calls by dose curve; further: potency means the concentration at half of the fitted maximal effect); details: CHO-K1 GR-EFC translocation, beta-gal luminescence, 2 h
Method in brief: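 CHO-K1 cells stably expressing nuclear-localized β-gal enzyme acceptor and GR fused C-terminally to the enzyme donor fragment; ligand-driven nuclear translocation restores β-gal by complementation. Compounds titrated up to 46 uM final, 2 h at 37 °C; luminescence read.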

[6] = target: Mitogen-activated protein kinase 10 (Mus musculus) (UniProt Q61831); experiment: JNK3 AlphaScreen Assay (AID 530; active means well fitted curve in either direction with a large enough effect, not every such curve was filed as active;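 further: kinase came from lysate of stimulated human HepG2 cells; signal reports phosphorylation of biotinylated GST-cJun 1-79 at Ser73 with 10 µM ATP; on the % scale 0 is the no-effect control and ±100 the full control effect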)
Method in brief: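 Biotinylated GST-cJun(1-79) served as substrate for JNK3 in HepG2 lysates stimulated with IL-1beta and TNF-alpha. ATP was 10 uM final, pH 7.6. Ser73 phosphorylation was quantified by AlphaScreen (680 nm excitation).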

[7] = target: 3',5'-cyclic-AMP phosphodiesterase 4B (Homo sapiens) (UniProt Q07343); experiment: qHTS Assay for Inhibitors of PDE-IV (AID 607; active means well fitted activation curve with a large enough effect in the main read-out, with a control signal flat, not every such curve was filed as active; further: % of control where 0% means no effect)
Chain of 3',5'-cyclic-AMP phosphodiesterase 4B (Homo sapiens) (Q07343 whole entry, looked up): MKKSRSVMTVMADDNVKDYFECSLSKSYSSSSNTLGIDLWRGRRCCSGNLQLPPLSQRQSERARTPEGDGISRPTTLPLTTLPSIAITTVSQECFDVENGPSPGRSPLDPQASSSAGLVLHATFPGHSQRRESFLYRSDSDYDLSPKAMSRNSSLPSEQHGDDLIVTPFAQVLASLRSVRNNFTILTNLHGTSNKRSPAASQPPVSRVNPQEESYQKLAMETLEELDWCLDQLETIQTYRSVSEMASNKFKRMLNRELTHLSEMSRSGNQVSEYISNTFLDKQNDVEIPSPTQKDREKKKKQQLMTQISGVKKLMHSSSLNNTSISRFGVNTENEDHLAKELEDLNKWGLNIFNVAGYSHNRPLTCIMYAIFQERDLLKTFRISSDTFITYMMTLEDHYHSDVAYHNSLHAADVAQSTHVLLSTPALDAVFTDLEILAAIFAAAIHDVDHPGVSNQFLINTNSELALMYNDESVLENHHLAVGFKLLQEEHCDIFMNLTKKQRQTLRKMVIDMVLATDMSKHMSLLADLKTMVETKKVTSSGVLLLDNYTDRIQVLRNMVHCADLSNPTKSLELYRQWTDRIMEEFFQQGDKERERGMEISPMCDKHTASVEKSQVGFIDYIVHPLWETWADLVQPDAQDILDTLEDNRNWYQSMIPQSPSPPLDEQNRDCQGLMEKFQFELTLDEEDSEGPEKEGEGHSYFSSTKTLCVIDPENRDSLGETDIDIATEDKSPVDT
Method in brief: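 HEK293 ACTOne cells with CNG channel (1000/well), endogenous PDE4; membrane potential dye, compounds up to 22.9 uM final. Fluorescence Ex 535/Em 590; RO 20-1724 (100 uM final) as reference.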

[8] = target: Cytochrome P450 2C9 (Homo sapiens) (UniProt P11712); experiment: qHTS Assay for Inhibitors and Substrates of Cytochrome P450 2C9 (AID 883); further: on the % scale 0 is the no-effect control and ±100 the full control effect; nearly all actives have a fitted effect of over 60% in size
Chain of Cytochrome P450 2C9 (Homo sapiens) (P11712 whole entry, looked up): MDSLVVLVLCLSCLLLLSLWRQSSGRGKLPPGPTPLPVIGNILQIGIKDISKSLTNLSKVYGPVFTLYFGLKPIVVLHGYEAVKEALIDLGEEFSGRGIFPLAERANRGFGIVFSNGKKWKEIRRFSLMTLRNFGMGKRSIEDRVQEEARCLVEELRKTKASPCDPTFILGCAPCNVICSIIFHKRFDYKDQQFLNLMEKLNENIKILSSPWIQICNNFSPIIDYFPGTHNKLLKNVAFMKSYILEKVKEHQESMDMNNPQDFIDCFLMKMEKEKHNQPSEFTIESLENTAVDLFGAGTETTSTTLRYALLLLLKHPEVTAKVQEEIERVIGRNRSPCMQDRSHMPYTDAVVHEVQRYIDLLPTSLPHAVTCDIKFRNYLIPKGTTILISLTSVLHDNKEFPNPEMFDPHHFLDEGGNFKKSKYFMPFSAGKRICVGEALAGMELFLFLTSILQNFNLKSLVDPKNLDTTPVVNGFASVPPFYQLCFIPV
Method in brief: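 A luminogenic readout tracked human CYP2C9 (10nM) converting deoxyluciferin (100uM, at KM) in 25mM KPO4 during 60 min at 37C with regenerated NADPH. Values normalized to 57uM sulphaphenazole as complete inhibition.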

[9] = target: Cytochrome P450 2C19 (Homo sapiens) (UniProt P33261); experiment: qHTS Assay for Inhibitors and Substrates of Cytochrome P450 2C19 (AID 899); further: nearly all actives have a fitted effect of over 60% in size; further: potency means the concentration at half of the fitted maximal effect
Chain of Cytochrome P450 2C19 (Homo sapiens) (P33261 whole entry, looked up): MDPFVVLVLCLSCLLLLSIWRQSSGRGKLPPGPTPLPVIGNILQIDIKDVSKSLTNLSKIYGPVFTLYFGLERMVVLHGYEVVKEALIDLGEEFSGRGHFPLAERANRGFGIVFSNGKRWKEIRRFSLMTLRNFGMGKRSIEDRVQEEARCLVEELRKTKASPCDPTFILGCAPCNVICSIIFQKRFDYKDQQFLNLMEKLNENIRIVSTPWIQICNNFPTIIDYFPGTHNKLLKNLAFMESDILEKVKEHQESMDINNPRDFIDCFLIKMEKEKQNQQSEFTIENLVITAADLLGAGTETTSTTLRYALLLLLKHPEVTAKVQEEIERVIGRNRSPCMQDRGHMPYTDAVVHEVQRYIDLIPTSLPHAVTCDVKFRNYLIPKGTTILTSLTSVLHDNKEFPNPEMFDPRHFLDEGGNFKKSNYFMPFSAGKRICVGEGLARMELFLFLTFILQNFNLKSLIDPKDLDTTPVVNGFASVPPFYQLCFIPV
Method in brief: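 NADPH-dependent conversion of Luciferin-H EGE (10uM, at KM) by 5nM enzyme in 50mM KPO4, 60 min at 37C following 10 min compound preincubation. Stopped with luciferin detection buffer; luminescence read after 20 min.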

[10] = target: Cytochrome P450 2D6 (Homo sapiens) (UniProt P10635); experiment: qHTS Assay for Inhibitors and Substrates of Cytochrome P450 2D6 (AID 891); further: nearly all actives have a fitted effect of over 60% in size; further: potency means the concentration at half of the fitted maximal effect
Chain of Cytochrome P450 2D6 (Homo sapiens) (P10635 whole entry, looked up): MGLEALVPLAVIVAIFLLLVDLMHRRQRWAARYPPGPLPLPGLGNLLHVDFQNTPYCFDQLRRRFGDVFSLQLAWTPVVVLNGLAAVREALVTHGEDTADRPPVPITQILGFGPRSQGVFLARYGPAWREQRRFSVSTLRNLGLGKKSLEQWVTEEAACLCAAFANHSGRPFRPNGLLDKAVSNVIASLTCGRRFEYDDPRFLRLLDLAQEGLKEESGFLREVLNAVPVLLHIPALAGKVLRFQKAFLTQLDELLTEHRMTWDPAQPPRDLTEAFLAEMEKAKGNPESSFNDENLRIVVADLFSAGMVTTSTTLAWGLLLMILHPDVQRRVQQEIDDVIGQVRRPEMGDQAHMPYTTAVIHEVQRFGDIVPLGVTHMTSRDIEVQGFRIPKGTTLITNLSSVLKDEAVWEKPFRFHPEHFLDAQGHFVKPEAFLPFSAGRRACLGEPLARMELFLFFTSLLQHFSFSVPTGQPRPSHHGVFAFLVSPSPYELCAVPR
Method in brief: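 Luminescent read-out of luciferin formed by 5 nM human CYP2D6 demethylating 30 uM Luciferin-ME EGE (Km level) over 60 min at room temperature after NADPH regeneration addition. Data normalized to full inhibition by 1.43 uM quinidine.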

[11] = target: Cytochrome P450 3A4 (Homo sapiens) (UniProt P08684); experiment: qHTS Assay for Inhibitors and Substrates of Cytochrome P450 3A4 (AID 884); further: potency means the concentration at half of the fitted maximal effect; nearly all actives have a fitted effect of over 50% in size
Chain of Cytochrome P450 3A4 (Homo sapiens) (P08684 whole entry, looked up): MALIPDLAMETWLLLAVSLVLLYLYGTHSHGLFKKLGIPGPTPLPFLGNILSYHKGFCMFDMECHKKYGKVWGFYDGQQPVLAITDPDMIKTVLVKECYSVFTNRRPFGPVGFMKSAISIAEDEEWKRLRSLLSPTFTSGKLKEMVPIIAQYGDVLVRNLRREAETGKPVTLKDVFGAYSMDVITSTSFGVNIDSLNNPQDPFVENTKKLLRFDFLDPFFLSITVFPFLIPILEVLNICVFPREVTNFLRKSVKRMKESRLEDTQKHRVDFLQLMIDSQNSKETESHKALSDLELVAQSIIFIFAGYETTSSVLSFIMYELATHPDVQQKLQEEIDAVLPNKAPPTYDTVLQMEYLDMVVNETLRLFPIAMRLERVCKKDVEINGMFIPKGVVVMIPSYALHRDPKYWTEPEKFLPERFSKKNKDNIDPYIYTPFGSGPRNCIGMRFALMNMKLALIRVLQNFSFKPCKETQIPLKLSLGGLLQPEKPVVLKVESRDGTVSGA
Method in brief: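 Luminescent readout of luciferin produced by CYP3A4 (20 nM) dealkylation of Luciferin-PPXE, 25 uM (its KM). NADPH-driven reaction ran 60 min at RT after 10 min compound preincubation; data scaled to 57 uM ketoconazole as 100% inhibition.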

[12] = target: Cytochrome P450 3A4 (Homo sapiens) (UniProt P08684); experiment: qHTS Assay for Activators of Cytochrome P450 3A4 (AID 885); further: nearly all actives have a fitted effect of over 65% in size
Method in brief: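 Human CYP3A4 dealkylates Luciferin-PPXE to luciferin, which luciferase detection converts to light. Substrate was at its KM (25uM), buffer 200mM KPO4, reaction 60 min at RT.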

[13] = target: Ubiquitin carboxyl-terminal hydrolase 1 (Homo sapiens) (UniProt O94782); experiment: Inhibitors of USP1/UAF1: Pilot qHTS (AID 504865);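 further: rhodamine fluorescence freed from ubiquitin-rhodamine substrate followed over time; top concentration of the series differs between compounds; on the % scale 0 is the no-effect control and ±100 the full control effect; nearly all actives have a fitted effect of over 35% in size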
Method in brief: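 USP1/UAF1 complex at 1 nM preincubated 15 min at room temperature with compound, then Ub-Rho substrate added at 150 nM final. Fluorescence (480/540 nm) read kinetically in 50 mM HEPES pH 7.8, 0.5 mM EDTA, 1 mM TCEP, 0.1 mg/ml BSA, 0.01% Tween-20.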

[14] = target: DNA dC->dU-editing enzyme APOBEC-3G (Homo sapiens) (UniProt Q9HC16); experiment: qHTS for inhibitors of Vif-A3G interactions: Validation (AID 588379); further: 0% is about no effect
Method in brief: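 Yellow fluorescence (Ex 488, Em 500-530) of Vif-coexpressing HeLa A3G-eYFP cells, scanned by Acumen cytometer, reports blocked A3G degradation. Cells plated at 700/well overnight at 37 deg C before compound addition, then a further overnight compound incubation at 37 deg C.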

[15] = NFAT Signaling Pathway (AID 444; active means well fitted curve in either direction with a large enough effect, not every such curve was filed as active;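 further: carbachol stimulus at about its EC50 of 1 µM final; on the % scale 0 is the no-effect control and ±100 the full control effect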); details: Jurkat NFAT-bla M1, carbachol, beta-lactamase ratio, 5 h; at 17.2 µM (top of the series) unless noted
Method in brief: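 Jurkat cells carrying an NFAT-driven β-lactamase reporter and co-transfected muscarinic M1 receptor were treated with compound plus carbachol (1 uM final, an EC50 level) for 5 h at 37 °C. CCF4 loading followed for 1 h at RT; 460/530 nm ratio gave %activity.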

[16] = target: Guanine nucleotide-binding protein G(i) subunit alpha-1 (Homo sapiens) (UniProt P63096); experiment: qHTS Assay for Inhibitors of RGS12 GoLoco Motif Activity (Green Fluorophore) (AID 879);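 further: 0% = labeled peptide with Gαi1 and full inhibition = labeled peptide alone without protein; negative values mean loss of peptide binding seen as reduced polarization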
Method in brief: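 A drop in FITC polarization marked displacement of the FITC-tagged RGS12 GoLoco peptide (10 nM) from Gαi1 (50 nM). Compounds were incubated 10 min at room temperature in Tris pH 7.5 buffer containing 150 mM NaCl, 0.1 mM GDP and 0.05% NP40; unlabeled peptide titration served as control.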

[17] = qHTS Assay for Identification of Small Molecule Antagonists for Thrombopoietin (TPO) Signaling Pathway (AID 918); details: TPO-dependent cell signaling reporter, antagonist mode; further: potency means the concentration at half of the fitted maximal effect; nearly all actives have a fitted effect of over 60% in size
Method in brief: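 Antagonist mode at EC50 TPO (26 pM) in IL-3-free medium; murine Ba/F3 cells with human TPO receptor and GPIIb-promoter luciferase, 24 hrs at 37 C before luminescent detection.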

[18] = target: Muscarinic acetylcholine receptor M1 (Rattus norvegicus) (UniProt P08482); experiment: qHTS Assay for Antagonists of Acetylcholine Muscarinic M1 Receptor: Measurement of IP-One Response (AID 944); further: nearly all actives have a fitted effect of over 75% in size
Method in brief: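 Antagonism was measured as loss of carbachol-driven (EC80) IP1 accumulation in CHO cells carrying rat M1, using a homogeneous IP-One TR-FRET kit read at 620 and 665 nm.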

[19] = target: Pyruvate kinase PKM (Homo sapiens) (UniProt P14618); experiment: qHTS Assay for Activators of Human Muscle Pyruvate Kinase (AID 954; active means well fitted curve in the direction sought with a large enough effect, not every such curve was filed as active;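 further: 0% = uninhibited enzyme and -100% = no enzyme or full thiadiazolimine inhibition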)
Method in brief: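 Compound pinned into substrate mix (0.5 mM PEP, 0.1 mM ADP), then 0.1 nM PKM2 added; 1 h, RT. Stop/detection luciferase reagent added, luminescence read. Normalized to no-inhibition and no-enzyme or reference-inhibitor controls.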

[20] = target: Alpha-galactosidase (Coffea arabica) (UniProt Q42656); experiment: Counterscreen for Glucocerebrosidase Inhibitors: qHTS Assay for Coffee Bean alpha-Galactosidase at pH 4.5 (AID 957);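 further: plate controls were enzyme alone for no effect and no enzyme for full effect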
Chain of Alpha-galactosidase (Coffea arabica) (Q42656 whole entry, looked up): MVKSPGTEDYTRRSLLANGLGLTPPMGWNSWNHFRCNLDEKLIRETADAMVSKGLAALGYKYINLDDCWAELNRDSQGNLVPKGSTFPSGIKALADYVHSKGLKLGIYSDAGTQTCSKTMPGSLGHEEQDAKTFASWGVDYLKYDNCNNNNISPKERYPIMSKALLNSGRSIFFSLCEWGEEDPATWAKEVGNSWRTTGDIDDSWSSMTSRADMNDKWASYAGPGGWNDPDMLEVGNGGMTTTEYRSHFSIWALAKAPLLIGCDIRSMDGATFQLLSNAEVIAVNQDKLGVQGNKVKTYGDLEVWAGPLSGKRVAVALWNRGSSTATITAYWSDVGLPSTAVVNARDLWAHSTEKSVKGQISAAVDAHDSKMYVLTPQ
Method in brief: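 Quantitative HTS of compounds (0.7 nM to 77 uM) against coffee bean alpha-galactosidase at pH 4.5, measuring 4-methylumbelliferone fluorescence released from 80 uM substrate.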

[21] = target: Alpha-galactosidase A (Homo sapiens) (UniProt P06280); experiment: Counterscreen for Glucocerebrosidase Inhibitors: qHTS Assay for Human alpha-Galactosidase at pH 4.5 (AID 992); further: 0% is about no effect
Chain of Alpha-galactosidase A (Homo sapiens) (P06280 whole entry, looked up): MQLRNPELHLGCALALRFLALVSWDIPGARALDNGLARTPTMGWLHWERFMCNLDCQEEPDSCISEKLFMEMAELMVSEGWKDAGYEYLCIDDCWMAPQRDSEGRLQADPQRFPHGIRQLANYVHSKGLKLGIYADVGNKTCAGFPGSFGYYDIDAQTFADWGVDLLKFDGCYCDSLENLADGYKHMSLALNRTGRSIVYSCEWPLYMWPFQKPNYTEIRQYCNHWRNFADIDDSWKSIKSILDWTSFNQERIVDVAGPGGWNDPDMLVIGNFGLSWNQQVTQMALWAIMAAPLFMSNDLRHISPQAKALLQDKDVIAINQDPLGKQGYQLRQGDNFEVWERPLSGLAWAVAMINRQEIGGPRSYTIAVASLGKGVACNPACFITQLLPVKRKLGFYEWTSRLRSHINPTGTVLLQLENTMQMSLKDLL
Method in brief: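 Steps: enzyme (2 nM final), then compound across 0.7 nM to 77 uM, then 80 uM fluorogenic galactopyranoside substrate; incubate 20 min at room temperature; quench at pH 10; measure fluorescence at 365/440 nm.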

[22] = target: Alpha-galactosidase (Coffea arabica) (UniProt Q42656); experiment: Counterscreen for Glucocerebrosidase Inhibitors: qHTS Assay for Coffee Bean alpha-Galactosidase at pH 5.9 (AID 998);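 further: plate controls were uninhibited enzyme for no effect and no-enzyme basal signal for full effect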
Method in brief: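 In 50 mM citric acid pH 5.9 with 0.005% Tween-20, coffee bean enzyme hydrolyses 80 uM 4-MU alpha-D-galactopyranoside over 20 min at RT. Activity is normalized to controls; AC50 comes from Hill-modelled concentration-response data.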

CC(C)[C@H]1C(=O)N2CCC[C@H]2[C@]2(O)O[C@](NC(=O)[C@@H]3C=C4c5cccc6[nH]cc(c56)C[C@H]4N(C)C3)(C(C)C)C(=O)N12
inactive: activity change, negative = inhibition [1] -19% | outcome [2] | Potency [3] > 20.6 µM

CC[C@@]12CCCN3CC[C@@]4(c5ccc(OC)c(O)c5N(C(C)=O)[C@H]4CC1)[C@H]32
inactive: Potency [4] | Potency [3] > 46 µM | Potency [5] > 46 µM | outcome [6] | outcome [7] | Potency [8]
active: Potency [9] 0.794 µM

CC[C@@H]1CN2CC[C@@H]1C[C@H]2[C@@H](O)c1ccnc2ccc(OC)cc12
inactive: Potency [4] | Potency [3] > 46 µM | Potency [5] > 46 µM | outcome [6] | Potency [8] | Potency [9]
active: Potency [10] 0.0016 µM

Cc1c(N=Cc2c(O)n(Cc3ccco3)c(=O)[nH]c2=O)c(=O)n(-c2ccccc2)n1C
inactive: activity change, negative = inhibition [1] -3.26% | outcome [2] | Potency [3] > 20.6 µM

C=C1C/C(=C\C)C(=O)O[C@@H]2CCN3CC=C(COC(=O)[C@]1(C)O)[C@H]23
inactive: Potency [4] | Potency [3] > 46 µM | Potency [5] > 46 µM | outcome [6] | outcome [7] | Potency [8] | Potency [10] | Potency [9]

C[C@@H](Cc1cccc(C(F)(F)F)c1)NCCCc1ccccc1
inactive: Potency [3] > 46 µM | Potency [5] > 46 µM | outcome [6] | Potency [12] | Potency [13] | outcome [14]
active: Potency [4] 3.98 µM | Potency [11] 5.01 µM | Potency [10] 0.0126 µM | Potency [9] 1.26 µM

C[C@@H]1CCC/C=C\[C@H]2C[C@H](O)C[C@@H]2[C@H](O)/C=C\C(=O)O1
inactive: Potency [4] | Potency [3] > 46 µM | Potency [5] > 46 µM | outcome [6] | outcome [7] | Potency [8] | Potency [10] | Potency [9]

CCOc1ccccc1-n1c(O)c(C=Nc2ccc(N(CC)CC)cc2)c(=O)[nH]c1=O
inactive: activity change, negative = inhibition [1] 3.1% | outcome [2] | Potency [3] > 20.6 µM

C=CCCN1C[C@@H]2C[C@H](C1)c1cccc(=O)n1C2
inactive: Potency [4] | Potency [3] > 46 µM | Potency [5] > 46 µM | outcome [6] | Potency [8] | Potency [10] | Potency [9]

Ic1ccccc1CN[C@@H]1C2CCN(CC2)[C@H]1C(c1ccccc1)c1ccccc1
inactive: activity change, negative = inhibition [15] -6.46% [at 38 µM] | Potency [3] > 46 µM | Potency [5] > 46 µM | outcome [6] | Potency [16] | Potency [12] | Potency [18] | outcome [19] | outcome [20] | outcome [21] | outcome [22]
active: Potency [4] 12.6 µM | Potency [10] 0.0631 µM | Potency [17] 12.6 µM
